From PubChem
HT1080NT lethal: kills 2HG-producing HT-1080-NT fibrosarcoma cells. HT-1080-NT fibrosarcoma viability, CellTiter-Glo ATP luminescence, 48 h. Potency, µM (doses to about 46.1 µM), most hits filed as cytotoxic. 1.6% of 360,000 active. AID 686970;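 also: NT is the 2HG producing partner of a matched IDH1 knockdown line; nearly all actives have a fitted effect of over 55% in size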
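Read-out is CellTiter-Glo luminescence after 10 minutes at room temperature, following 48 hours' compound treatment of HT-1080-NT cells (750 cells/well, RPMI, 5% FBS, 37 degrees C).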
TDP1 cell CPT: DT40-hTDP1 cell growth loss with CPT | chicken DT40 Tdp1-/-;hTDP1 cells + 20 nM CPT, ATP luminescence, 48 h | Potency, µM (top dose mostly 46.2 µM), actives largely listed as inhibitors | 12% of 420,000 active; also: nearly all actives have a fitted effect of over 55% in size
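Chicken DT40 Tdp1-/- cells stably complemented with human TDP1 were seeded at 400 cells/well in medium containing 20 nM camptothecin, exposed to pin-transferred compounds, and grown at 37 °C for at least 48 hr. Viability was read as ATP luminescence.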
TDP1 cell noCPT: qHTS for Inhibitors of human tyrosyl-DNA phosphodiesterase 1 (TDP1): qHTS in cells in absence of CPT; DT40 Tdp1-/- hTDP1 cells, no CPT, ATP luminescence, 48 h; Potency, µM (titrated, usually from 46.2 µM), usual class: inhibitors; 15% of 420,000 active; AID 686978, 2013; also: nearly all actives have a fitted effect of over 55% in size
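Growth of hTDP1-complemented DT40 Tdp1-knockout cells is measured by ATP luminescence after at least 48 hr compound exposure at 37 °C, with DMSO substituting for the 20 nM CPT used in the parallel screen.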
IL-1B inflam inh: blocks inflammasome-driven IL-1 beta release. THP-1 LPS/ATP IL-1B secretion, AlphaLISA, 16 h; hits give low values. activity change, % at 57.5 µM. 4.7% of 360,000 active; in the data active = activity change below about -50%; inconclusive = mostly about -30% to -49%
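Secreted IL-1B measured by AlphaLISA bead assay after 16 h compound exposure of THP-1 cells; compounds (final up to 57.5 uM) added 1 h before LPS (250 ng/mL) and ATP (1.25 mM) stimulation; lower signal means less secretion.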
HT1080 IDH1KD tx: kills HT-1080 cells with IDH1 knockdown. 2% of 360,000 active. HT-1080 IDH1 knockdown viability, ATP luminescence, 48 h. AID 686971. Potency, µM (series often up to 46.1 µM), usual class: cytotoxic
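Viability of IDH1-knockdown HT-1080 fibrosarcoma cells was assessed by CellTiter-Glo after 48 h at 37 °C with titrated compound; concentration-effect curves were classified by fit quality and response size.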
ELG1 DNA repair: inhibitors of ELG1-dependent DNA repair in HEK293T cells. HEK293T ELG1-luciferase reporter, luminescence, 16 h; DNA damage induced by 5-fluorouridine. Potency, µM (highest dose often 46.1 µM), hits mostly inhibitors. 2.3% of 330,000 active. AID 504467; also: nearly all actives have a fitted effect of over 55% in size
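DMSO vehicle served as the neutral condition. Each well held 2,000 cells given 5-fluorouridine plus compound; after 16 hr at 37 °C/5% CO2, ONE-Glo was added and luciferase measured 30 min later.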
Each line names hits and unclear results; the compound was inactive in the other large screens. In the library only some 19% were active in any assay of this set; here they are far more common. Unless noted, calls follow the shape of the dose curve; as a rule, active = well fitted curve in the direction sought with a large enough effect; inconclusive = small, poorly fitted or top-dose-only effect, or another doubt; inactive = no such curve, though single readings can be large; an effect the other way counts as inactive or inconclusive.

Cc1ccc(NC(=O)Cn2c(=O)oc3cc(S(=O)(=O)N4CCCCC4)ccc32)c(C)c1	TDP1 cell CPT 6.51µM, TDP1 cell noCPT 8.2µM (no result: HT1080NT lethal, IL-1B inflam inh, HT1080 IDH1KD tx, ELG1 DNA repair)
O=C1NC(=S)S/C1=C/c1ccc(N2CCOCC2)o1	TDP1 cell CPT inconclusive, TDP1 cell noCPT inconclusive, ELG1 DNA repair inconclusive
O=C(NCCC(F)(F)F)C1Cc2c(-c3cccc(F)c3)ccnc2O1 (stereo unspecified)	none (no result: ELG1 DNA repair)
CC(=O)Nc1ccccc1NC(=O)c1cc(C)ccc1C	none
COc1cc(/C=C/c2ccc3cccc(OC)c3n2)c(O)c([N+](=O)[O-])c1	IL-1B inflam inh inconclusive
COc1ccc(C(CC(=O)c2ccc(C)cc2)Nc2ccc([N+](=O)[O-])cc2)cc1 (stereo unspecified)	TDP1 cell CPT inconclusive, TDP1 cell noCPT inconclusive, IL-1B inflam inh inconclusive
COc1ccc(CNC(=O)c2cccc(-c3ccc(C)c4ccccc34)n2)cc1	HT1080NT lethal inconclusive, TDP1 cell CPT inconclusive, TDP1 cell noCPT 18µM, HT1080 IDH1KD tx inconclusive
CC(=O)NC(Cc1ccccc1)C(=O)N1CCN(C(=O)c2ccco2)CC1 (stereo unspecified)	none
CCOC(=O)Cc1ccc(NC(=O)c2ccc(C(C)(C)C)cc2)cc1	TDP1 cell CPT 18.4µM, TDP1 cell noCPT 14.6µM, IL-1B inflam inh -56.2, HT1080 IDH1KD tx inconclusive, ELG1 DNA repair 18.4µM
COc1ccc(-c2cnc3c(NC(C)=O)cc(-c4ccccc4CN(C)C)cn23)cc1OC	HT1080NT lethal inconclusive, TDP1 cell CPT inconclusive, TDP1 cell noCPT inconclusive, HT1080 IDH1KD tx inconclusive (no result: ELG1 DNA repair)
CCCC/C=C/[C@H](c1ccccc1)[C@H](CO)Cc1cccnc1	TDP1 cell CPT inconclusive, TDP1 cell noCPT 16µM (no result: ELG1 DNA repair)
CCCCN(CC)C(=O)CSc1nc2n[nH]c(C)c2c(=N)n1-c1ccc(CC)cc1	TDP1 cell CPT 10µM, TDP1 cell noCPT 5.2µM (no result: HT1080NT lethal, IL-1B inflam inh, HT1080 IDH1KD tx, ELG1 DNA repair)
CCOc1nc(C)cc(C)c1S(=O)(=O)c1cccc(C)c1	none (no result: HT1080NT lethal, TDP1 cell CPT, TDP1 cell noCPT, IL-1B inflam inh, HT1080 IDH1KD tx)
O=C(Nc1ccc(F)cc1)C1CCCN1S(=O)(=O)c1ccc(Br)cc1 (stereo unspecified)	TDP1 cell CPT inconclusive
O=C(CCl)N(c1ccccc1)c1c[nH]c2ccccc12	HT1080NT lethal inconclusive, TDP1 cell CPT 2.3µM, TDP1 cell noCPT 2.9µM, IL-1B inflam inh -100, HT1080 IDH1KD tx 6.5µM, ELG1 DNA repair 21µM
CCCn1cc2c(c1-c1ccc(C)cc1)c(=O)n(C)c(=O)n2C	TDP1 cell CPT inconclusive, TDP1 cell noCPT 21µM
COc1ccc(-n2cnc3c(N)nc(N)nc32)cc1	none (no result: ELG1 DNA repair)
CC(=O)N1c2ccc(S(=O)(=O)N3CCCC3C(=O)Nc3cccc(F)c3)cc2CC1C (stereo unspecified)	TDP1 cell CPT 16.4µM, TDP1 cell noCPT inconclusive
CC1(C)COC(c2cc3c(cc2Br)OCO3)OC1	none (no result: ELG1 DNA repair)
Cc1cn2c(=O)cc(COc3ccccc3NC(=O)c3ccccc3C)nc2s1	TDP1 cell noCPT inconclusive (no result: HT1080NT lethal, IL-1B inflam inh, HT1080 IDH1KD tx, ELG1 DNA repair)
COc1cccc(N2CC(NC(=O)c3cccc(OC)c3OC)CC2=O)c1 (stereo unspecified)	none (no result: HT1080NT lethal, IL-1B inflam inh, HT1080 IDH1KD tx, ELG1 DNA repair)
N#Cc1c(C(F)(F)F)cc(-c2ccccc2)nc1SCC(=O)Nc1sc2c(c1C#N)CCC2	TDP1 cell CPT 13µM, TDP1 cell noCPT 10µM
O=C(c1cccc(F)c1)N1CCC2(CCN(Cc3ccccc3)CC2)CC1	none (no result: HT1080NT lethal, IL-1B inflam inh, HT1080 IDH1KD tx, ELG1 DNA repair)
COc1ccc(C(C)NCCC(c2ccc(OC(C)C)cc2)c2ccccc2OC)cc1 (stereo unspecified)	HT1080NT lethal 15µM, TDP1 cell CPT 5.8µM, TDP1 cell noCPT 5.8µM, IL-1B inflam inh -98, HT1080 IDH1KD tx inconclusive, ELG1 DNA repair inconclusive
CC(C)c1ccc(C(=O)NC(=S)NCc2cccnc2)cc1	TDP1 cell CPT inconclusive, TDP1 cell noCPT 16.4µM
Cc1noc(C)c1C(=O)N1CCC[C@@]2(CCN(Cc3cc(C(F)(F)F)cc(C(F)(F)F)c3)C2)C1	TDP1 cell noCPT inconclusive (no result: HT1080NT lethal, IL-1B inflam inh, HT1080 IDH1KD tx, ELG1 DNA repair)
O=C(Nc1ccnn1C1CCNCC1)c1ccc2c(c1)OCO2	none (no result: ELG1 DNA repair)
